This passage reports inhibition results from PubChem BioAssay AID624255 (Broad Institute, 2012).

Hit rate of the full screen: of about 77,000 compounds, about 4,600 (6%) were called active. Not shown: some 1% with an inconclusive outcome. For the sample, actives were picked, then their nearest neighbours and some compounds at random. Unmarked numbers belong to inactive results.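 How the source made its calls: active means mean inhibition above about 93%, with at least 55% of replicates each passing it (limit read from the data, passing the limit was not always enough); inconclusive means only one of those two conditions holds; inactive means neither condition holds.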

This test in a line: T. cruzi intracellular proliferation inhibitors, primary screen, cell-based, beta-gal Tulahuen parasites, NIH3T3 host, luminescence (AID 624255). As to conditions: T. cruzi beta-gal in NIH3T3, GalScreen luminescence, 90 h; at 8.34 µM; stronger effect = higher value.
Consider `C[C@@H]1CN([C@@H](C)CO)C(=O)c2cc(NS(=O)(=O)c3cn(C)cn3)ccc2O[C@@H](C)CCCCO[C@@H]1CN(C)Cc1ccncc1`, for which the inhibition – broadly, the relative decrease from the control value, in per cent – is -84.1%.

As for `CC(C)CC#Cc1ccc2c(c1)O[C@H](CN(C)Cc1ccncc1)[C@H](C)CN([C@H](C)CO)S2(=O)=O`, the inhibition is 118% (active).

On to `CS(=O)(=O)N1CCCCN2[C@H](CO)[C@H](c3ccc(-c4cccc(C#N)c4)cc3)[C@H]2C1`, for which the inhibition was 74.2%.

Regarding `C[C@H](O)C#Cc1ccc([C@@H]2[C@H]3CN(S(=O)(=O)c4ccccc4)CCCCN3[C@H]2CO)cc1`, the inhibition was 107% (active).

`CN1c2ccc(-c3ccc(F)cc3)cc2[C@@H]2[C@@H](CCN2S(=O)(=O)c2ccc(F)cc2)[C@@H]1CO`: the inhibition was 90.2%.

For `C[C@@H]1CCCCO[C@@H](CN(C)S(=O)(=O)c2ccc(F)cc2)[C@@H](C)CN([C@@H](C)CO)C(=O)c2cc(NC(=O)Nc3ccc4c(c3)OCO4)ccc2O1`, the inhibition is 23.6%.

For the molecule `CC(C)C#Cc1ccc([C@@H]2[C@@H](CO)N3CCCCN(C(=O)c4ccc5c(c4)OCO5)C[C@H]23)cc1`, the inhibition is 67.5%.

Consider `CCCN1[C@H](C(=O)NCC)[C@@H](CO)[C@@H]2Cn3c(ccc(C4=CCCC4)c3=O)[C@@H]21`, for which the inhibition is 32%.

Regarding `CCNC(=O)Nc1ccc2c(c1)C(=O)N(C)[C@H]1CC[C@H](CC(=O)NCC3CCCCC3)O[C@@H]1CO2`, the inhibition is 25.8%.

Consider `C[C@H](CO)N1C[C@H](C)[C@@H](CN(C)Cc2cccnc2)Oc2cc(C3=CCCC3)ccc2S1(=O)=O`, for which the inhibition is 93.1%.

`Cc1ccc(S(=O)(=O)Nc2ccc3c(c2)C(=O)N([C@@H](C)CO)C[C@@H](C)[C@H](CN(C)C(=O)NC(C)C)OCCCC[C@H](C)O3)cc1`: the inhibition was 46%.

For `CCCC#Cc1cnc2c(c1)C(=O)N([C@H](C)CO)C[C@H](C)[C@@H](CN(C)Cc1ccccc1)O2`, the inhibition is 18.3%.

Take `O=C(C1CC1)N1CCCCN2[C@H](C1)[C@@H](c1ccc(-c3cccc(F)c3)cc1)[C@@H]2CO`: the inhibition was 32.6%.

With `C[C@@H]1CCCCO[C@@H](CN(C)Cc2ccc(C(F)(F)F)cc2)[C@@H](C)CN([C@H](C)CO)C(=O)c2cc(NC(=O)Nc3ccccc3)ccc2O1`, the inhibition was 110% (active).

With `O=C(C1CCC1)N1CCCCN2[C@H](CO)[C@H](c3ccc(-c4cccc(F)c4)cc3)[C@@H]2C1`, the inhibition was 99.7% (active).

`CC(C)CC#Cc1cnc2c(c1)C(=O)N([C@H](C)CO)C[C@H](C)[C@@H](CN(C)C(=O)Cc1cccnc1)O2`: the inhibition was 3.64%.

`C[C@@H]1CN([C@H](C)CO)C(=O)c2cc(-c3ccc(C#N)cc3)cnc2O[C@@H]1CN(C)C(=O)Nc1ccccc1`: the inhibition is 33.2%.

For `C[C@@H]1CN([C@@H](C)CO)S(=O)(=O)c2ccc(-c3ccc(F)cc3)cc2O[C@H]1CN(C)C(=O)c1ccccc1F`, the inhibition was 84.8%.

`COc1ccc(S(=O)(=O)Nc2ccc3c(c2)C(=O)N(C)C[C@@H](OC)[C@H](C)CN(C(=O)NC(C)C)[C@H](C)CO3)cc1`: the inhibition is -70.7%.

Regarding `CC(C)C#Cc1ccc2c(c1)O[C@H](CN(C)Cc1ccccc1)[C@H](C)CN([C@@H](C)CO)S2(=O)=O`, the inhibition is 111% (active).

For the molecule `C[C@@H]1CCCCO[C@@H](CN(C)S(C)(=O)=O)[C@H](C)CN([C@@H](C)CO)C(=O)c2cc(NS(=O)(=O)c3cccs3)ccc2O1`, the inhibition was -8.12%.

For `CN1C(=O)c2cc(NC(=O)NC3CCCC3)ccc2OC[C@@H]2O[C@@H](CC(=O)O)CC[C@H]21`, the inhibition was -32.1%.

On to `CO[C@@H]1CN(C)C(=O)c2cc(NC(=O)C3CCCCC3)ccc2OC[C@@H](C)N(C(=O)Nc2ccc(C(F)(F)F)cc2)C[C@H]1C`, for which the inhibition is 15.6%.

Consider `O=C(Nc1ccccc1)N[C@@H]1CC[C@H](CCNS(=O)(=O)c2ccccc2F)O[C@@H]1CO`, for which the inhibition is -32.8%.

For `C[C@@H]1CN([C@H](C)CO)S(=O)(=O)c2ccc(-c3ccccc3)cc2O[C@H]1CN(C)C(=O)C1CCC1`, the inhibition was 55%.

Consider `O=C(c1ccncc1)N1CCCCN2[C@H](CO)[C@@H](c3ccc(C#Cc4ccccn4)cc3)[C@H]2C1`, for which the inhibition is 91.2%.

`CCCN(C)C[C@H]1Oc2cc(C#CCC(C)C)ccc2S(=O)(=O)N([C@H](C)CO)C[C@H]1C`: the inhibition is 75.8%.

For the molecule `O=C(CN1CCOCC1)NCC[C@H]1CC[C@@H](NC(=O)Nc2ccc(Cl)cc2)[C@@H](CO)O1`, the inhibition was 46.9%.

As for `Cc1ccc(S(=O)(=O)Nc2ccc3c(c2)C(=O)N([C@H](C)CO)C[C@@H](C)[C@H](CN(C)S(=O)(=O)c2ccc(C)cc2)OCCCC[C@@H](C)O3)cc1`, the inhibition was 89.1%.

Turning to `C[C@H]1CN([C@@H](C)CO)C(=O)c2cc(C#Cc3ccccc3F)cnc2O[C@@H]1CN(C)C(=O)C1CC1`, the inhibition is -11.1%.

Regarding `N#C[C@H]1[C@H](c2ccc(C#Cc3ccc(F)cc3)cc2)[C@@H](CO)N1C(=O)C1CCCC1`, the inhibition is 92.9%.

As for `C[C@@H]1CN([C@@H](C)CO)C(=O)c2cc(NS(C)(=O)=O)ccc2O[C@@H](C)CCCCO[C@@H]1CN(C)S(=O)(=O)c1cn(C)cn1`, the inhibition was -54%.

For `C[C@@H]1CCCCO[C@@H](CN(C)C(=O)Nc2ccc(F)cc2)[C@H](C)CN([C@H](C)CO)C(=O)c2cc(NC(=O)Nc3cccc4ccccc34)ccc2O1`, the inhibition is 108% (active).

Take `N#C[C@@H]1[C@@H](c2ccc(C3=CCCC3)cc2)[C@@H](CO)N1C(=O)C1CCCC1`: the inhibition is 34.1%.

Turning to `COCC(=O)N1C[C@@H](C)[C@H](OC)CN(C)C(=O)c2cc(NC(=O)c3cc(C)on3)ccc2OC[C@@H]1C`, the inhibition was 60.6%.

Take `CCS(=O)(=O)N1CCCCN2[C@@H](CO)[C@@H](c3ccc(-c4ccccc4)cc3)[C@@H]2C1`: the inhibition is 93.7% (active).

For the molecule `O=C(C[C@H]1C=C[C@H](NC(=O)Nc2ccccc2F)[C@@H](CO)O1)NCc1ccc(Cl)cc1`, the inhibition is 27.5%.

For the molecule `O=C(C1CC1)N1CCCCN2[C@H](CO)[C@H](c3ccc(-c4cccc(F)c4)cc3)[C@H]2C1`, the inhibition is 95.6% (active).

`O=C(C[C@H]1C=C[C@H](NC(=O)NC2CCCCC2)[C@H](CO)O1)NCc1ccccc1`: the inhibition was -29.6%.

Take `OC[C@@H]1Nc2ccc(-c3cccc(F)c3)cc2[C@H]2[C@@H]1CCN2Cc1ccncc1`: the inhibition was 115% (active).

For the molecule `OC[C@@H]1[C@H](c2ccc(C#CC3CC3)cc2)[C@@H]2CN(CCC(F)(F)F)CCCCN12`, the inhibition is 99.5% (active).

In the case of `C[C@@H](O)C#Cc1ccc([C@@H]2[C@H]3CN(C(=O)c4ccc5c(c4)OCO5)CCCCN3[C@H]2CO)cc1`, the inhibition is 71.8%.

Turning to `O=C(Nc1ccc(F)cc1)N1CCCCN2[C@H](CO)[C@H](c3ccc(C#Cc4ccccc4)cc3)[C@H]2C1`, the inhibition was 76.6%.

With `CC(C)NC(=O)N1[C@H](C#N)[C@@H](c2ccc(-c3ccc(F)cc3)cc2)[C@H]1CO`, the inhibition is 34.6%.

As for `CCCNC(=O)N1[C@H](C#N)[C@@H](c2ccc(C3=CCCC3)cc2)[C@H]1CO`, the inhibition is -28.9%.

Consider `COC(=O)C[C@@H]1C[C@H]2c3cc(NC(=O)Nc4ccc(F)cc4)ccc3O[C@H]2[C@@H](CO)O1`, for which the inhibition was -1.42%.

`CC(C)CC#Cc1ccc2c(c1)O[C@H](CN(C)S(=O)(=O)c1cccc(F)c1)[C@@H](C)CN([C@@H](C)CO)S2(=O)=O`: the inhibition is 119% (active).

Turning to `CCNC(=O)C[C@H]1CC[C@@H]2[C@H](COC[C@H](O)CN2S(=O)(=O)c2ccc(Oc3ccccc3)cc2)O1`, the inhibition was 2.89%.

Consider `CCN1[C@@H]2Cn3c(ccc(-c4cccnc4)c3=O)[C@H]1[C@@H](C(=O)NC1CCCCC1)[C@@H]2CO`, for which the inhibition is -16.4%.

For `CO[C@H](C(=O)N(C)C[C@@H]1OCc2ccccc2-c2c(n(C)c3ccccc23)C(=O)N([C@@H](C)CO)C[C@H]1C)c1ccccc1`, the inhibition was -13.2%.

On to `C[C@@H](NC(=O)C[C@@H]1CC[C@@H]2[C@H](COC[C@@H](O)CN2C(=O)Nc2cccc(F)c2)O1)c1ccccc1`, for which the inhibition was 21.9%.

As for `C/C=C/c1ccc2c(c1)O[C@H](CN(C)C(=O)Cc1ccncc1)[C@@H](C)CN([C@@H](C)CO)S2(=O)=O`, the inhibition is 20.3%.

On to `C[C@H]1CN([C@@H](C)CO)C(=O)Cc2cc(NC(=O)Cc3cn(C)c4ccccc34)ccc2O[C@H]1CN(C)Cc1ccccc1`, for which the inhibition is 83.1%.

As for `C[C@H](CO)N1C[C@H](C)[C@@H](CN(C)S(=O)(=O)c2ccccc2)Oc2ncc(C#Cc3ccccc3F)cc2C1=O`, the inhibition was 120% (active).

Consider `C[C@@H](NC(=O)C[C@@H]1CC[C@@H](NC(=O)C2CCOCC2)[C@@H](CO)O1)c1ccccc1`, for which the inhibition was 9.21%.

`CN1CCN(C(=O)C[C@@H]2C=C[C@@H](NS(=O)(=O)c3cccc(F)c3)[C@@H](CO)O2)CC1`: the inhibition was -46.4%.

For `CN(C)C(=O)C[C@@H]1C[C@@H]2c3cc(NC(=O)c4ccc5c(c4)OCO5)ccc3O[C@@H]2[C@H](CO)O1`, the inhibition is -59.5%.

Consider `COCC(=O)Nc1ccc2c(c1)C(=O)N(C)C[C@@H](OC)[C@@H](C)CN(CC1CCCCC1)[C@@H](C)CO2`, for which the inhibition is 5.52%.

As for `CO[C@H]1CN(C)C(=O)c2ccc(NC(=O)C3CC3)cc2OC[C@H](C)N(CCc2ccccc2)C[C@H]1C`, the inhibition is 36.1%.

On to `C[C@H](O)C#Cc1ccc2c(c1)O[C@@H](CN(C)Cc1cncnc1)[C@H](C)CN([C@H](C)CO)S2(=O)=O`, for which the inhibition is -5.8%.

As to `CC(C)NC(=O)Nc1ccc2c(c1)C(=O)N([C@@H](C)CO)C[C@@H](C)[C@@H](CN(C)C(=O)Nc1ccc(C(F)(F)F)cc1)OCCCC[C@H](C)O2`, the inhibition is 45.6%.

As for `C[C@@H]1CN([C@@H](C)CO)C(=O)c2cc(NC(=O)Nc3cccc4ccccc34)ccc2O[C@H]1CN(C)Cc1ccc(Oc2ccccc2)cc1`, the inhibition is 121% (active).

In the case of `CC(=O)N1[C@H](CO)[C@@H](c2ccc(-c3ccccc3)cc2)[C@H]1CNC(=O)C1CC1`, the inhibition is -18%.
